Source: PubChem (National Center for Advancing Translational Sciences (NCATS))
KCNH2 WT inh: inhibitors of human wildtype KCNH2 potassium channel; 0.37% of 340,000 active; U2OS, BacMam KCNH2, thallium flux FluxOr; hits give low values; Q12809; AID 720551; activity change, % at 1.84 µM;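 active = maximum activity change below -70%; inconclusive = maximum activity change between -70% and -50%; inactive = maximum activity change above -50%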
Target sequence (Q12809 whole entry, looked up): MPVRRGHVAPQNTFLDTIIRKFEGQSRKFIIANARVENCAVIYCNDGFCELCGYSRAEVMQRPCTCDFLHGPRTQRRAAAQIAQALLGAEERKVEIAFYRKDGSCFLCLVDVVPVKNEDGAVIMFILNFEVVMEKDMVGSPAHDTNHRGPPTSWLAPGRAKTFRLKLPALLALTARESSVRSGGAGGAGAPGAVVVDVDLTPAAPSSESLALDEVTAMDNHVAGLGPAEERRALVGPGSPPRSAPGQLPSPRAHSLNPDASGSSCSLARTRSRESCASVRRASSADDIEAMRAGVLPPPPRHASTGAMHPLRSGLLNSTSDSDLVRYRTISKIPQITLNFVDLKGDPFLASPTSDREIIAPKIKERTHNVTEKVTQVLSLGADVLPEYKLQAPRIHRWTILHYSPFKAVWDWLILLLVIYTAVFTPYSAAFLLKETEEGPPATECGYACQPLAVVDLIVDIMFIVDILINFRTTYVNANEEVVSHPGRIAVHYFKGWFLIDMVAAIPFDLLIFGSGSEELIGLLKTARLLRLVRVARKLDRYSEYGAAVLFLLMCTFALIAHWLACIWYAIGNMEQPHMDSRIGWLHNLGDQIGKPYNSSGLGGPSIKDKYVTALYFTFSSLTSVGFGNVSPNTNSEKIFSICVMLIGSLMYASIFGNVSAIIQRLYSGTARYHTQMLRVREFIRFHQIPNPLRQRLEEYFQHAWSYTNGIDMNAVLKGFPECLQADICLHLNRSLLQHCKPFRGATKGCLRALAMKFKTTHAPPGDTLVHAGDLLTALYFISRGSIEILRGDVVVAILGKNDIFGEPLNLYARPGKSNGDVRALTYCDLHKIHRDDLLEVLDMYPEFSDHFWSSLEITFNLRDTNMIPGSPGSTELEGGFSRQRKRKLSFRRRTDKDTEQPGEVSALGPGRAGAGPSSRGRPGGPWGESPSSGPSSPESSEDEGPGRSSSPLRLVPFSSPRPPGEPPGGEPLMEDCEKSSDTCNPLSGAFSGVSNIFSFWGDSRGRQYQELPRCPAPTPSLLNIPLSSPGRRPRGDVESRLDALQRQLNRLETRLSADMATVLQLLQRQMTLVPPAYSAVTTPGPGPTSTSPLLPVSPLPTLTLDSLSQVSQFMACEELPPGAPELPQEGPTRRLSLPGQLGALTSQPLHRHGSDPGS
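U2OS cells were transduced with wild-type KCNH2 virus (2.03 x 10^8 / mL) for 4 h at room temperature, then cultured overnight at 37 C. Thallium flux was read with FluxOr dye. Rate constants were normalized to DMSO controls.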
Luc counter: blocks Kinase-Glo luciferase, a counter-screen artifact. Q27757. Kinase-Glo luciferase, ATP luminescence, 8 min. Potency, µM (highest dose often 38.3 µM), usual class: inhibitors. 0.28% of 200,000 active; active = well fitted inhibition curve with a large enough effect; inconclusive = small, poorly fitted or top-dose-only effect; also: nearly all actives have a fitted effect of over 60% in size
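Substrate mix (final 50 mM imidazole pH 7.2, 50 mM KCl, 7 mM MgCl2, 10 uM ATP, 0.01% Tween 20, 0.05% BSA) plus pin-tool compound, then Kinase-Glo detection mix; 8 min ambient, luminescence read.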
KCNH2 3.1 inh: KCNH2 3.1 (human) potassium channel inhibition; U2OS KCNH2 3.1, thallium flux FluxOr; hits give low values; activity change, % (tested at about 1.8 µM); 0.95% of 340,000 active; AID 720553;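 active = maximum activity change below -70%; inconclusive = maximum activity change from -70% to -50%; inactive = maximum activity change above -50%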;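 also: thallium influx rate constant from kinetic fluorescence after stimulation buffer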
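Thallium flux via FluxOr fluorescence (Red40 quencher, 45 min loading) in U2OS cells virally expressing the KCNH2 3.1 isoform (1.77 x 10^8 /mL virus, overnight at 37 C). Rate constants from 2-min kinetic reads post-stimulation, normalised to positive and negative controls.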
Numbers stand for hits; 0 = inactive; ? = inconclusive; - = no result given; [ ] = dose if it differs, or a comment. In the library only some 1.2% were active in any assay of this set; here they are far more common.

SMILES	KCNH2 WT inh	Luc counter	KCNH2 3.1 inh
CN(C)CCN(C(=O)/C=C/c1cccs1)c1nc2ccc(Br)cc2s1	0	-	-73
COc1ccc(C(=O)Nc2nc3ccc4nc(C)sc4c3s2)cc1	0	0	-94
Cn1nnnc1SCCNCc1ccccc1OCc1ccc(Cl)cc1	0	0	0
N#Cc1cnc2cc(-c3ccccc3)nn2c1N	0	-	0
N/C(=N\OC(=O)c1ccccc1Cl)c1ccccn1	0	11.2µM	0
Nc1nc2c(ncn2[C@@H]2O[C@H](CO)[C@@H](O)[C@H]2O)c(=O)[nH]1	-	0	-
Cc1ccc(-n2ncc3c(NCc4cccnc4)ncnc32)cc1C	0	-	0
CCOC(=O)C1CCCN(CC(=O)Nc2nc(-c3ccccc3)cs2)C1 (configuration not stated)	0	-	0
Cc1cc2nc[nH]c(=O)n2n1	0	-	0
Cc1ccc(NC2CCCN(C(=O)c3cc(C(C)C)nn3C)C2)cc1C (configuration not stated)	0	-	0
Cn1cccc1CN1CCC[C@]2(N[C@H](c3ccccc3)[C@@H]3C(=O)N(Cc4ccccc4)C(=O)[C@@H]32)C1=O	0	-	0
COc1ccc(-c2cc3nc(C)cc(-c4ccc(OC)cc4)n3n2)cc1	0	-	0
COc1ccc(-n2nc(C(=O)NCC(=O)NCCCN3CCCCCC3)c3ccccc3c2=O)cc1Cl	0	0	-86
O=C(NCCC(=O)N1CCN(c2ccccc2O)CC1)c1ccc(Br)cc1	0	-	0
COC(=O)C1=C(C)NC(c2c(O)ccc3ccccc23)C(C(=O)OC)=C1C (configuration not stated)	0	0	-85
O=C(CCNS(=O)(=O)c1ccc(Br)cc1)N1CCN(c2ccccc2O)CC1	0	-	0
C=C(C(=O)Nc1ccccc1)c1ccc(C)cc1	0	-	0
CCCCSC1=C(C#N)C(c2ccccc2C)CC(=O)N1 (configuration not stated)	-311	0	0
COc1ccccc1C1C(C(N)=O)=C(C)Nc2nc(-c3ccccc3Cl)nn21 (configuration not stated)	0	0	0
O=C(CCN1CCCCC1)c1ccc2c(c1)OCO2	0	0	0
CC(C)CNS(=O)(=O)c1ccc(CCC(=O)NC2CCCCC2)cc1	0	-	0
O=[N+]([O-])c1ccc(CN2CCN(c3ccc4ccccc4n3)CC2)cc1	?	0	-99.3
Cc1cc2nc(/C=C/c3nc4cc(C)c(C)cc4[nH]3)[nH]c2cc1C	0	-	0
C=CCNc1ccccc1S(=O)(=O)NCc1ccccc1	0	-	0
COc1cc2nc(N(CCCN(C)C)C(=O)c3ccc(C(=O)c4ccccc4)cc3)sc2cc1OC	0	-	0
SMILES	KCNH2 WT inh	Luc counter	KCNH2 3.1 inh
COc1ccc(CCNC(=O)c2cccs2)cc1OC	0	0	0
Cc1cccn2c(CNC3CCCc4ccccc43)c(C(=O)N3CCCCC3)nc12 (configuration not stated)	0	0	-181.7
Cc1ccc(C)c(NC(=O)C(c2ccccc2)N2CCN(CC(=O)N3CCOCC3)CC2)c1 (configuration not stated)	0	-	-89.0
CCCCCCSc1cc(-c2nc3ccc(C)cn3c2NCc2ccccc2)ccc1OC	0	-	0
CCNC(=S)Nc1ccc(N2CCCCC2)cc1	0	0	0
COc1ccc(N(CC(=O)NCCSCc2ccccc2Cl)S(C)(=O)=O)cc1Cl	0	-	-74.1
COc1ccc(CN2CCC(C(=O)c3ccc(Cl)cc3)CC2)cc1	-110	-	-97
COc1cc(/C=N/NC(=O)C(=O)/C=C2\NC3(CCCC3)Cc3ccccc32)ccc1O	0	0	0
Cn1cc(Br)c(-c2cccc(N3C(=O)CCCC3=O)c2)n1	0	-	0
COc1ccccc1CNC(=O)C(=O)NCCC1CCCCN1S(=O)(=O)c1cccs1 (configuration not stated)	0	-	0
Cc1ccc(-c2nc(NCC3CCCO3)sc2C)cc1 (configuration not stated)	0	0	0
CC(=O)N1CCN(C(=S)c2cccc([N+](=O)[O-])c2)CC1	0	0	0
O=C(NCc1ccccc1)c1cccc(COc2ccc3c(c2)CCC3)c1	0	0	0
COc1ccc(CN2CCC(=O)N([C@H](CO)CC(C)C)CC2)cc1OC	0	-	0
CN(C)c1ccc(N=Nc2ccccc2C(=O)OCC(=O)N2CCCCCC2)cc1	0	0	0
CCCCOP(=O)(c1ccc(N(C)C)cc1)C(Nc1ccccc1)c1ccccc1 (configuration not stated)	0	0	-95.3
Cc1ccc(S(=O)(=O)N=Nc2c(O)[nH]c3cc(O)c(C(=O)O)cc23)cc1	-	0[7.66 µM]	-
COc1ccc(NC(=O)CN2C(=O)NC(c3ccccc3)(c3ccccc3)C2=O)cc1	0	-	0
COc1ccc(OCCn2c(C)nc3ccccc32)cc1	0	-	0
O=C(NC1CCCCC1)c1cccc2c1C(=O)c1ccc(-c3ccc(OC(F)(F)F)cc3)cc1S2(=O)=O	0	-	-129
CCOc1ccc(S(=O)(=O)N2CCCC(C(=O)NCc3ccncc3)C2)cc1Cl (configuration not stated)	0	-	0
COc1ccc(N(CC(=O)NCCSCc2c(F)cccc2Cl)S(C)(=O)=O)cc1OC	0	0	0
N=c1ncn(C2OC(CO)C(O)C2O)c2nc(Br)[nH]c12 (configuration not stated)	-227.8	-	-167.9
CCNC(=O)Cc1c(OC)ccc2cc(Br)ccc12	0	0	0
C=CCc1ccc(OCC(O)CN2CCC(Cc3ccccc3)CC2)c(OC)c1 (configuration not stated)	0	0	-86
SMILES	KCNH2 WT inh	Luc counter	KCNH2 3.1 inh
C/C=C\C=C\C(=O)N1CC2(CC(c3cccc(NC(=O)CC)c3)=NO2)C[C@H]1C(N)=O (some centres not stated)	0	-	0
CCN(CC)CCN(C(=O)/C=C/c1cccs1)c1nc2ccc(C)cc2s1	-148	-	-99
Cc1ccccc1SCC(=O)OCC(=O)Nc1sccc1C(N)=O	0	0	-74
Cc1ccc(C)c(NC(=O)CN(C)C(=O)c2ccccc2OCc2ccc(Cl)cc2)c1	0	-	0
COc1ccccc1NC(=O)C(C)N1CCN(C/C=C/c2ccccc2)CC1 (configuration not stated)	-82	0	-95
COc1ccc(C(=O)C2CCCN(Cc3cc(Cl)ccc3O)C2)c(OC)c1 (configuration not stated)	0	-	-74
Cc1cc(NC(=O)CN2CCC(n3nnc4cc(C(F)(F)F)ccc43)CC2)no1	0	0	0
CCCCn1c(SCC(=O)NC2CC(C)(C)NC(C)(C)C2)nc2cc(S(N)(=O)=O)ccc21	0	-	0
Oc1ccc(/C=N/NC(=S)Nc2cccnc2)c(O)c1	-176	0	-137
Cc1ccc(N(C(=O)CNC(=O)c2ccco2)C(C(=O)NC2CCCC2)c2cccnc2)cc1C (configuration not stated)	-189	0	0
CNC(=O)c1ccc(CN(C)CC(=O)Nc2ccccc2C(=O)NC2CC2)cc1	0	-	-72
CCn1c(N2CCN(S(=O)(=O)CC)CC2)nc2ccccc21	0	0	0
CN(C)CCCn1cnc2c1c(=O)[nH]c(=O)n2Cc1ccccc1	0	-	0
CC1CC(C)CN(CCCNC(=O)CN2C(=O)CSc3ccc(S(=O)(=O)N4CCOCC4)cc32)C1 (configuration not stated)	0	-	0
